# GLP1R inv ag – inverse agonists of human GLP-1 receptor; 1.6% of 410,000 active; HEK293 GLP-1R CRE-luciferase, luminescence, 24 h; GLP-1R form is constitutively active; AID 624417; Potency, µM (doses to about 38.3 µM), most hits filed as inhibitors; also: nearly all actives have a fitted effect of over 55% in size
# Target sequence (P43220 whole entry, looked up): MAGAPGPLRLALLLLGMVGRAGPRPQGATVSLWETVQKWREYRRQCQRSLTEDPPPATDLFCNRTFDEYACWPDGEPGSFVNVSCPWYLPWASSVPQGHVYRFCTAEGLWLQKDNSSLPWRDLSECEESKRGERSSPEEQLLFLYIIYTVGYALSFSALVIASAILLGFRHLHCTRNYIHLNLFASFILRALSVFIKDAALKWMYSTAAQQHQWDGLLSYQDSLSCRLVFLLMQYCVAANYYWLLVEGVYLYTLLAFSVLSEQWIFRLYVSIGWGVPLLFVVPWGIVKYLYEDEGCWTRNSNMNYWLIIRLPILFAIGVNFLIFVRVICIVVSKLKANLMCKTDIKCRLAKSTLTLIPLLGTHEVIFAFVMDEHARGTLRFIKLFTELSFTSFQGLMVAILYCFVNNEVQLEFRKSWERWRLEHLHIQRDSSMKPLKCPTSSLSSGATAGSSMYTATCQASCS
#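 Constitutively active GLP-1R drives a cAMP-responsive luciferase in stably transfected HEK293 cells; test compounds are added after overnight (12 h) attachment and left 24 hr, and signal loss in luminescence marks inhibition.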
# D3 ag – agonists of human D3 dopamine receptor. max activation, %. P35462. D3R DiscoveRx beta-arrestin cells, luminescence, 90 min. 0.58% of 410,000 active; in the data active = max activation above about 30%
#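 Agonist mode: compounds and dopamine controls were applied to plated cells for 90 min at 37 degrees C after an overnight attachment at 1500 cells/well. Luminescent read-out followed 30 - 60 minutes at room temperature with DiscoveRx detection reagent.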
# ClpP mod – qHTS Assay for Activators of ClpP; ATP-dependent Clp protease proteolytic subunit (Bacillus subtilis (strain 168)), P80244; purified B. subtilis ClpP, FRET peptide cleavage, 20 min; Potency, µM (doses to about 57.5 µM); 1.9% of 340,000 active; AID 651965, 2013; active = well fitted falling curve with a large enough effect; inconclusive = small, poorly fitted or top-dose-only effect; inactive = no such curve, though single readings can be large or run the other way; also: the source files actives as falling curves though it sought activators and does not explain the sign; nearly all actives have a fitted effect of over 65% in size
#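 Buffer: 100 mM Tris/HCl pH8, 100 mM KCl, 0.05% low protease BSA, 2.5% glycerol, 0.01% Tween-20. ClpP 10 microg/mL final; 20 min RT; delta FRET normalized to ADEP and DMSO controls.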
# D3 antag – D3 dopamine receptor (human) antagonism; D3R cells, DiscoveRx beta-arrestin luminescence, antagonist mode; active compounds read low; max response, negative = inhibition, %; AID 652054; P35462; 2.5% of 360,000 active; in the data active = max response below about -50%; inconclusive = no clear call, values can overlap the other calls
#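 Cells plated overnight at 1500 cells/well, then exposed to library compounds with dopamine controls for 90 minutes at 37 degrees C. DiscoveRx reagent added for 30–60 minutes at room temperature; luminescence read, quantitative HTS format.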
# GLP-1R agonist – activates the human GLP-1 receptor | P43220 | HEK293 GLP-1R CRE-luciferase, luminescence, 4-6 h; cells express a hypersensitive GLP-1R form | Potency, µM (highest dose often 45.6 µM), most hits filed as activators | 0.007% of 380,000 active | AID 624172
# GLP1R cytotox – cytotoxicity in counter-screen for GLP-1R inverse agonists. 0.13% of 410,000 active. HEK293 cAMP-luciferase reporter cells, luminescence, 24 h. AID 624418. Potency, µM (doses to about 38.3 µM), usual class: inhibitors;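 also: loss of luciferase light is scored as toxicity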
#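 1536-well qHTS counterscreen of the MLSMR; 200 cells/uL, 12 h pre-incubation, 23 nL cpd, 24 h at 37 deg C 5% CO2, luciferase detection reagent, 12 min RT, luminescence. Inhibition = undesired.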
# Numbers stand for hits; - = inactive; ? = inconclusive; . = no result given; ! = repeats disagree; [ ] = dose if it differs, or a comment. Shown are actives, neighbours in structure and some others; about 5.7% of the full set was active somewhere. Unless noted, calls follow the shape of the dose curve; as a rule, active = well fitted curve in the direction sought with a large enough effect; inconclusive = small, poorly fitted or top-dose-only effect, or another doubt; inactive = no such curve, though single readings can be large; an effect the other way counts as inactive or inconclusive.
SMILES,GLP1R inv ag,D3 ag,ClpP mod,D3 antag,GLP-1R agonist,GLP1R cytotox
COC(=O)c1ccc(C(=O)OC)c(NC(=O)COC(=O)C2CCC(C(C)(C)C)CC2)c1 (stereo not drawn),-,-,28µM,-,-,-
Brc1ccc(CNCCCSc2ncccn2)cc1,-,-,-,-77,-,-
COc1cccc(N2CCN(C(=O)c3ccc(NC(=O)c4nsc5ccccc45)cc3)CC2)c1,8.9µM,-,-,.,.,-
Cc1ccc2c(c1)-c1ccccc1S(=O)(=O)N2,-,-,28µM,-,-,-
CC(=O)N(c1ccccc1C)C1CCCC1,-,-,-,-,-,-[1.53 µM]
CCOC(=O)N1CCC(=NNC(N)=O)C1,-,-,-,-,-,-
O=C1c2ccccc2C(=O)N1CC(O)COc1cccc2ccccc12 (stereo not drawn),-,-,-,-,-,-
CC(C)CCN(C(=O)Nc1ccc(Cl)c(Cl)c1)C1CCN(C(C)C)CC1,-,-,-,.,.,-
Cc1ccc(CNC(=S)Nc2ccc(NS(=O)(=O)c3ccc(C)cc3)cc2)cc1,10µM,-,-,-,-,?
COCCOCCn1c(/C=C/c2ccccc2)nc2ccccc21,?,-,.,-,-,-
O=C(CN1CCN(c2ccc(Cl)cc2)CC1)NCc1ccccc1,?,-,.,-,-,-
COC(=O)c1ccc(NC(=S)NC2CC3CCC2C3)cc1 (stereo not drawn),10µM,-,-,-,-,?
O=C(O)CCc1ccc(-c2ccccc2)n1CC(=O)Nc1ccccc1C(F)(F)F,-,-,-,.,.,-
CC(C)(C)C(=O)NNC(=O)COc1ccc2ccccc2c1Br,-,-,-,-,-,-
Cc1ccc(NC(=O)c2cccc(NC(=O)N3CCSc4ncccc43)c2)cc1Cl,-,-,?,.,.,-
O=C(N/N=C(\c1ccccc1)c1cccnc1)c1ccc(O)cc1,-,-,-,-,-,-
Cc1ccc(SCCN2CCC(NC(=O)OCc3ccccc3)CCC2=O)cc1 (stereo not drawn),?,-,-,-,-,-
O=C(COc1ccc2oc(-c3ccco3)cc(=O)c2c1)N1CCCCC1,-,-,-,-,-,-
COc1ccccc1/C=C/c1nc(C#N)c(NC2CCCCC2)o1,?,-,2.8µM,.,.,-
C/C(=C\c1ccccc1)CN1CCC(C(=O)N2CCC(C)CC2)CC1,?,-,-,-,-,-
Cc1cnc2c(C)ccc(C)c2c1/C=C/c1ccc(N(C)C)cc1,.,.,-,.,.,.
CCCCCCN1C[C@H](n2cc(-c3ccc(F)cc3)nn2)[C@@H](O)C[C@@H]1c1ccc(C)cc1,-,-,-,-,-,-
C=CCN1C(=O)c2ccc(C(=O)N(C)CC(=O)Nc3ccccc3Br)cc2C1=O,-,-,22µM,-,-,-
COc1ccccc1CNC(=O)CSc1ncc2c(n1)-c1cc(Cl)ccc1N(Cc1ccccc1)S2(=O)=O,-,-,-,.,.,-
COc1ccc(OC)c(CCNC(=O)c2cc3cccc4c3n2CC(C)S4)c1 (stereo not drawn),?,-,32µM,.,.,-
O=C(Cn1c(-c2cccs2)cc2cc(F)ccc21)NCCCN1CCN(c2ccc(F)cc2)CC1,?,-,32µM,.,.,-
COc1ccc(C(=O)NC2CC2)cc1OC1CCN(Cc2ccccc2)CC1,?,-,-,-,-,-
Cc1cc2cc3c(=O)[nH]c(=O)nc-3n(CC(O)C(O)C(O)CO)c2cc1C (stereo not drawn),-,-,35µM,-,-,-
